SW480 rerep – A quantitative high throughput screen for small molecules that induce DNA re-replication in SW480 colon adenocarcinoma cells. hit rate 1.8% among 340,000. SW480 DNA re-replication, Hoechst DNA content imaging, 48 h. AID 624297, 2012. Potency, µM (top dose mostly 46.1 µM), actives largely listed as activators; note: nearly all actives have a fitted effect of over 55% in size
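Image-based DNA-content assay: after two days of treatment, nuclei were labelled with the DNA dye Hoechst and imaged, and hits were compounds raising the count of nuclei showing high fluorescence intensity.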
KB-3-1 cytotox – qHTS assay for MDR1-selective chemotherapeutics: Primary screen using the parental adenocarcinoma cell KB-3-1; KB-3-1 viability, CellTiter-Glo ATP luminescence, 72 h; Potency, µM (series often up to 46.1 µM), most hits filed as cytotoxic; hit rate 1.4% among 400,000; note: nearly all actives have a fitted effect of over 60% in size
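Parental KB-3-1 adenocarcinoma cells in phenol-red-free DMEM with 10% FBS were pin-treated with compounds at several concentrations, incubated 72 h at 37 °C, and viability read by CellTiter-Glo luminescence; concentration-effect curves were fitted after normalization.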
MCF10A rereplic – A quantitative high throughput screen for small molecules that induce DNA re-replication in MCF 10a normal breast cells; hit rate 2.9% among 350,000; Potency, µM (titrated, usually from 46.1 µM), hits mostly activators; MCF 10A DNA re-replication, Hoechst nuclear intensity, 48 h; note: nearly all actives have a fitted effect of over 50% in size
KB-V1 MDR tox – qHTS assay for MDR1-selective chemotherapeutics: Primary screen using the drug-selected MDR subline cells KB-V1; hit rate 3.4% among 400,000; Potency, µM (series often up to 46.1 µM), actives largely listed as cytotoxic; KB-V1 MDR cells viability, CellTiter-Glo, 72 h; AID 1347076, 2019; note: nearly all actives have a fitted effect of over 60% in size
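In this primary screen, KB-V1 cells overexpressing P-gp are incubated with library compounds (lowest to highest concentration) for 72 h at 37 degrees C before a luminescent ATP viability read.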
IL1B secr inh – qHTS for Inhibitors of Inflammasome Signaling: IL-1-beta AlphaLISA Primary Screen; THP-1 LPS/ATP IL-1B secretion, AlphaLISA, 16 h; active compounds read low; activity change, % at 57.5 µM; hit rate 4.7% among 360,000; AID 743279, 2014; in the data active = activity change below about -50%; inconclusive = mostly about -30% to -49%
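THP-1 cells pretreated 1 hr with compounds (up to 57.5 uM final), then stimulated with LPS (250 ng/mL final) plus ATP (1.25 mM final); secreted IL-1B measured by AlphaLISA after 16 hr, decreased signal indicating inhibition.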
Numbers stand for hits; – = inactive; ? = inconclusive; · = no result given. Rows were chosen to be rich in hits. Some 9.9% of all compounds tested hit in one or more screens of this group. Unless noted, calls come from the whole dose curve; as a rule, active = well fitted curve in the direction sought with a large enough effect; inconclusive = small, poorly fitted or top-dose-only effect, or another doubt; inactive = no such curve, though single readings can be large; an effect the other way counts as inactive or inconclusive.

SMILES | SW480 rerep | KB-3-1 cytotox | MCF10A rereplic | KB-V1 MDR tox | IL1B secr inh
O=C(c1ccc([N+](=O)[O-])s1)N1CCCc2ccccc21 | 6.5µM | – | – | ? | ?
CCn1cc([N+](=O)[O-])c(C(=O)Nc2nc3ccc(OC)cc3s2)n1 | – | – | ? | – | -59.3
COc1cc(C2NC(=O)c3c(sc4c3CCN(C)C4)N2)cc(Br)c1OC(=O)c1ccc(C)cc1 (stereo not drawn) | · | – | · | ? | ·
Cc1ccc(S(=O)(=O)CCC(=O)NCCN2C(=O)S/C(=C/c3ccc(F)cc3)C2=O)cc1 | – | – | – | – | -62.4
Cc1nc(N=C(N)N)nc2ccccc12 | – | 8.2µM | – | ? | -101.4
CC(C)n1cc(CN2CCC(C(=O)Nc3cccc(-c4cscn4)c3)CC2)cn1 | – | – | – | ? | –
CCCC(=O)N/C(N)=N/c1nc(C)c2cc(C)ccc2n1 | – | 18.4µM | – | – | –
CN(C(=O)c1cc2nc(-c3ccc4c(c3)OCO4)cc(C(F)(F)F)n2n1)c1ccc(OC(F)(F)F)cc1 | · | – | · | – | ·
COc1cc(/C=N/NC(=S)Nc2cccc(S(=O)(=O)N(C)C)c2)ccc1O | – | – | – | – | -98
Cc1ccc(-n2c(CCc3ccccc3)nnc2SCC(=O)NCc2ccccc2)cc1C | – | ? | ? | ? | -57
Cc1ccc(-c2cc(C(=O)N/N=C/c3ccccc3)n[nH]2)o1 | – | – | – | – | –
CN(C(=O)COC(=O)c1ccccc1C(=O)c1ccccc1)c1ccccc1 | – | – | – | 21µM | –
CCCCN(CC)CCCNC(=O)c1cc2c(=O)[nH]c3ccccc3c2s1 | – | ? | – | – | -73
O=C(Cc1ccccc1)NC1CC(=O)N(c2ccc3c(c2)OCCO3)C1 (stereo not drawn) | · | – | · | – | ·
CCN(CC)C(=O)COn1c(SCC(=O)N(CC)CC)nc2ccccc2c1=O | – | – | – | 16µM | –
O=C(NCC1CCCO1)c1cc(Br)c(Br)s1 (stereo not drawn) | – | – | – | – | –
CC(=O)Nc1ccc(NC(=O)COc2cccc3ccccc23)cc1 | · | – | · | – | –
NC(=O)C1=C[C@@H](C2CCCCC2)C[C@@H](OCCCCO)O1 | – | – | – | – | –
CC1CC(C)CN(CCC(=O)Nc2ccc(Br)cc2)C1 (stereo not drawn) | – | – | – | – | -53.7
Cc1ccc(-c2nc(CS(=O)CC(=O)NCCN3CCCC3)c(C)o2)cc1 (stereo not drawn) | – | – | – | – | –
Cc1ccc(S(=O)(=O)c2cc3ccccc3oc2=Nc2ccc3c(c2)OCO3)cc1 | – | – | – | – | –
CCCC(=O)NNC(=O)c1c(O)c2ccccc2[nH]c1=O | – | – | ? | ? | –
Cc1ccc(NC(=O)c2ccc3c(c2)C(=O)N(CC2CCCO2)C3=O)cc1C (stereo not drawn) | – | – | – | – | –
Cc1nc(NCc2ccco2)[nH]c(=O)c1CCC(C)C | – | – | – | – | –
Cc1ccnc(NC(=O)C2CCN(S(=O)(=O)c3cccc4nsnc34)CC2)c1 | – | – | ? | – | -53
SMILES | SW480 rerep | KB-3-1 cytotox | MCF10A rereplic | KB-V1 MDR tox | IL1B secr inh
CNC(=O)CN(c1ccc(F)cc1)S(=O)(=O)c1cc(C)ccc1OC | – | – | – | – | –
COc1ccc2[nH]c3c(c2c1)CCN1C(=O)C(CC(=O)NCc2ccco2)C[C@H](C(=O)N2CCCCC2)[C@@]31C (stereo partly drawn) | 18µM | – | – | ? | –
O=C1CC(c2ccc(F)cc2)Cc2nc(NCC3CCCO3)ncc21 (stereo not drawn) | – | – | – | 20.6µM | –
CCn1c(C)cc(/C=C2\NC(=O)N(Cc3ccc(Cl)cc3)C2=O)c1C | 14µM | – | ? | – | –
CC(C)COC(=O)N1CCCC1C(=O)O (stereo not drawn) | 0.731µM | – | 6.51µM | – | –
COc1ccc(Cc2nnc(NC(=O)c3cccc(C)c3)s2)cc1 | – | – | – | – | –
COc1ccc(CN2CSC(=S)N(Cc3ccccc3)C2)cc1 | ? | – | ? | – | –
CN(Cc1c(F)cccc1Cl)C(=O)CNC(=O)c1sc2ccccc2c1Cl | – | – | – | ? | -52
O=C1CCC(c2ccc3ccccc3c2)O1 (stereo not drawn) | – | – | – | – | –
COc1ccc(CCNC(=O)c2cc3c(=O)n4ccccc4nc3n(CCCN3CCOCC3)c2=N)cc1 | 8.2µM | – | ? | – | –
COc1cccc(C2=CC(c3ccc(OC)c(OC)c3OC)n3nnnc3N2)c1 (stereo not drawn) | – | – | – | – | –
O=C(Nc1ccc(C(F)(F)F)cc1)C1CCCN1S(=O)(=O)c1cccc2cccnc12 (stereo not drawn) | – | 23µM | – | 4.6µM | –
COc1cnn(-c2ccc(F)cc2)c(=O)c1Br | – | – | – | – | –
CSC(=NC#N)N1CCN(c2ccc([N+](=O)[O-])cc2)CC1 | – | – | – | – | –
O=C(Nc1ccc(Cl)cc1)NC1CCCCC1Cc1ccco1 (stereo not drawn) | – | ? | ? | ? | –
CCN(CC)CCCOc1ccc(Cl)c(Cl)c1 | – | – | – | – | -73.5
Cc1cc(/C=C2/NC(=O)N(Cc3ccccc3F)C2=O)c(C)n1-c1ccccn1 | 0.82µM | – | ? | ? | –
CC(=O)Nc1ccc(N2C(C(C)=O)=NN(c3ccc(Cl)cc3)C2c2sccc2C)cc1 (stereo not drawn) | ? | – | 23µM | ? | –
CC(C)(C)NC(=O)C(c1ccc(F)cc1)N(Cc1ccco1)C(=O)CCC(=O)Nc1ccccn1 (stereo not drawn) | – | – | – | ? | –
Cn1c(CSCc2ccc(F)cc2)nnc1SCC(=O)Nc1cccc(C(=O)O)c1 | – | – | – | – | –
CCC(CO)Nc1ccn2nc(-c3cccs3)cc2n1 (stereo not drawn) | · | – | · | – | -50
CC(=O)N1N=C(c2cccc([N+](=O)[O-])c2)OC1(C)CC(=O)Nc1ccccc1 (stereo not drawn) | – | – | – | 20.6µM | –
O=C(Nc1ccccc1)N1CCN(S(=O)(=O)c2ccccc2)CC1 | – | – | – | – | –
COc1ccc(CC(=O)N2CCN=C2SCc2ccc([N+](=O)[O-])cc2)cc1 | – | ? | – | – | ·
COC1=C(N)C(=O)c2nc(C)ccc2C1=O | ? | 4.61µM | – | ? | –
SMILES | SW480 rerep | KB-3-1 cytotox | MCF10A rereplic | KB-V1 MDR tox | IL1B secr inh
O=C(NCCC(=O)N1CCC2(CC1)NCCc1[nH]cnc12)c1ccc(F)c(F)c1 | – | – | – | ? | –
Cc1ccc(N(Cc2cc3cc(C)ccc3[nH]c2=O)S(=O)(=O)c2ccccc2)cc1 | 18µM | ? | ? | ? | –
O=C(NC1CC1)c1nc2c(nnn2Cc2ccccc2Cl)c(=O)[nH]1 | – | – | ? | – | –
N#Cc1cc2c(=O)n3ccccc3nc2n(-c2ccccc2Cl)c1=O | 4.6µM | ? | 4.1µM | – | –
CCc1cc2c(Sc3nc4ccccc4s3)ncnc2s1 | ? | 12µM | ? | ? | ?
Cc1cc2ncn(-c3ncnc4sc(C)c(C)c34)c2cc1C | – | – | – | – | –
COc1cc(-c2c(NC(=O)c3ccco3)oc3ccccc3c2=O)cc(OC)c1OC | – | – | – | – | –
O=C(Nc1cccc(C(F)(F)F)c1)C1CCCN(c2ncccn2)C1 (stereo not drawn) | – | – | – | 16µM | –
Cc1ccccc1S(=O)(=O)Cc1ccc(C(=O)N2CCN(c3cccc(C)c3C)CC2)o1 | 4.1µM | 5.2µM | 2.3µM | 5.8µM | –
